Test [1] concerns Human papillomavirus type 1a protein E7 (residues 44-93). Description: HPV1a E7 fragment binders on microarrays, primary screen, biochemical, small-molecule microarray, residues 44-93, 635 nm fluorescence (AID 1108).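 Further: E7 fragment applied at 1 µg/mL in TBST for 1 h at 4 C; score combines spot fluorescence with its signal to noise ratio.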 Conditions: small-molecule microarray binding, fluorescence 635 nm; higher = more signal.
The nature of test [2]: modulators of HCV replicon luciferase signal, primary screen, HCV replication inhibitor project, Huh7 cells, luciferase reporter (AID 1109).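 Further: huh7 hepatoma cells harbouring a luciferase neomycin HCV replicon reporter; luciferase luminescence as measure of HCV replicon replication; test concentration not given here.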 Conditions: 48 h, higher = more signal. (Replicon systems follow genome replication, usually without infectious particles.)
Test [3] concerns the target Left-right determination factor 2 (Homo sapiens) (UniProt O00292). Description: LEFTY2 binders on small-molecule microarrays, primary screen, biochemical, small-molecule microarray, 635 nm fluorescence scan (AID 1110). Conditions: LEFTY2 binding, higher = more signal.
The target of test [4] is Calmodulin-1 (Homo sapiens) (UniProt P0DP23). Description: CALM1 binders on microarrays, EGTA buffer, profiling panel, biochemical, small-molecule microarray, Cy5-labelled CALM1 (AID 1111).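 Further: labelled calmodulin applied in Tris saline Tween buffer holding calcium plus EGTA and DTT.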 Conditions: Cy5-CALM1 binding fluorescence, higher = more signal.
The target is the same in test [5]. Description: calcium-bound CALM1 binders on microarrays, profiling panel, artefact control for SMM control-protein annotation, biochemical, small-molecule microarray, Cy5-labelled CALM1, plus calcium (AID 1112).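 Further: score merges spot fluorescence with signal to noise from triplicate slides.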 Conditions: Cy5-CALM1 binding fluorescence, higher = more signal.
Test [6] is described as follows: small-molecule microarray binders of probe aWnt5a, primary screen, biochemical, biotinylated probe, 635/667 nm fluorescence (AID 1113).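 Further: score merges 667 nm fluorescence intensity with signal-to-noise per printed feature.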 Conditions: higher = more signal.
A short description of test [7]: small-molecule microarray binders of probe aShh, primary screen, biochemical, biotinylated probe, 635/667 nm fluorescence (AID 1114).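 Further: probe is biotin-labelled aShh protein from a stem cell growth factor screen; measures binding of labelled protein to compounds printed on the slide; score merges feature fluorescence at 667 nm with signal-to-noise.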 Conditions: higher = more signal.
A short description of test [8]: small-molecule microarray binders of probe aNog, primary screen, biochemical, biotinylated probe, 635/667 nm fluorescence (AID 1115).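 Further: probe is biotinylated aNog protein used at 0.15 µg/mL for 1 h at 4 C; z-score combines 667 nm fluorescence of each spot with its signal to noise.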 Conditions: higher = more signal.
For test [9], the target named is Torsin-1A-interacting protein 1 (Homo sapiens) (UniProt Q5JTV8). Description: LAP1 binders from COS7 cell lysate, primary screen, small-molecule microarray, 635/667 nm fluorescence (AID 1116). Conditions: COS7-hLAP1 lysate binding, 635 nm fluorescence, higher = more signal.
Test [10] deals with Alpha-bungarotoxin (Bungarus multicinctus) (UniProt P60615). Description: alpha-bungarotoxin binders on microarray, profiling panel, artefact control for SMM control protein annotation, biochemical, small-molecule microarray, Alexa647 label, 635/667 nm fluorescence (AID 1117). Conditions: alpha-BTX-A647 binding fluorescence, higher = more signal.
A further test has as its target Albumin (Bos taurus) (UniProt P02769). Description: bovine serum albumin binders on microarray, profiling panel, artefact control for SMM control protein annotation, biochemical, small-molecule microarray, Alexa647 label, 635/667 nm fluorescence (AID 1118).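 Further: score merges 667 nm emission intensity and signal-to-noise per printed compound spot.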 Conditions: BSA-A647 binding, fluorescence 635 nm, higher = more signal.
A short description of test [11]: small-molecule microarray binders of probe aXIP, primary screen, biochemical, NeuroSMM set, 635/667 nm fluorescence (AID 1119).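 Further: probe is the protein aXip251-270 applied at 1 µg/mL to compound-printed slides; binding of probe to printed compounds measured as 667 nm fluorescence plus signal to noise.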 Conditions: higher = more signal, called active from +8 up or from −8 down.
The nature of test [12]: small-molecule binders of probe aNOTCH3, primary screen, biochemical, small-molecule microarray, 635/667 nm fluorescence (AID 1120).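 Further: probe is a biotin-tagged antibody raised against NOTCH3 rather than NOTCH3 protein; score merges spot fluorescence near 667 nm with spot signal to noise.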 Conditions: higher = more signal.
A short description of test [13]: small-molecule binders of probe aNOTCH2, primary screen, biochemical, small-molecule microarray, 635/667 nm fluorescence (AID 1121).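 Further: score merges feature fluorescence read at 667 nm with its signal to noise.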 Conditions: higher = more signal.
Test [14] addresses Carbonic anhydrase 2 (Homo sapiens) (UniProt P00918). Description: CAII small-molecule binders, profiling panel, biochemical, small-molecule microarray, Alexa647-labelled CAII (AID 1122). Conditions: CAII-A647 binding fluorescence, higher = more signal.
A short description of test [15]: COS7 lysate on small-molecule microarray, probe aHis, 635 nm (AID 1123).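 Further: z-score combines 667nm fluorescence intensity with signal-to-noise per printed compound spot.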 Conditions: COS7 cell lysate, fluorescence, higher = more signal.
Test [16] can be described thus: compound binding in COS7 lysate, probe aLAP1, primary screen, cell lysate, small-molecule microarray (AID 1124).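 Further: lysate comes from COS7 cells expressing LAP1 and is applied at 0.3 µg/mL; score merges spot fluorescence near 667 nm with signal-to-noise over triplicate slides.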 Conditions: probe aLAP1, fluorescence, higher = more signal.
The next test deals with Sam68 (KHDRBS1). Description: Sam68 small-molecule binders, primary screen, biochemical, small-molecule microarray, 635 nm fluorescence (AID 1125).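 Further: score merges 667 nm channel intensity with signal to noise over triplicate slides.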 Conditions: small-molecule microarray binding, higher = more signal.
Test [17] deals with Chordin-like protein 2 (CHRDL2). Description: CHRDL2 small-molecule binders, primary screen, biochemical, small-molecule microarray, 635 nm fluorescence (AID 1126).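 Further: printed compound slides probed with Chrdl2 protein at 4 µg/mL for 1 h at 4 C; score merges 667 nm emission intensity with signal to noise over three replicate slides.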 Conditions: small-molecule microarray binding, fluorescence 635 nm; higher = more signal.
Test [18] deals with Concanavalin-A (Canavalia ensiformis) (UniProt P02866). Description: ConA small-molecule binders, primary screen, artefact control for SMM control protein annotation, biochemical, small-molecule microarray, Alexa647 label, 635 nm (AID 1127).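 Further: z combines 667 nm emission intensity with signal-to-noise across three replicate slides.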 Conditions: ConA-A647 binding fluorescence, higher = more signal.

Results on six compounds are retold here after PubChem BioAssay.

Molecules are shown by their SMILES. Active and inactive are the calls of the source.

Sequence of Torsin-1A-interacting protein 1 (Homo sapiens) (Q5JTV8 whole entry, looked up): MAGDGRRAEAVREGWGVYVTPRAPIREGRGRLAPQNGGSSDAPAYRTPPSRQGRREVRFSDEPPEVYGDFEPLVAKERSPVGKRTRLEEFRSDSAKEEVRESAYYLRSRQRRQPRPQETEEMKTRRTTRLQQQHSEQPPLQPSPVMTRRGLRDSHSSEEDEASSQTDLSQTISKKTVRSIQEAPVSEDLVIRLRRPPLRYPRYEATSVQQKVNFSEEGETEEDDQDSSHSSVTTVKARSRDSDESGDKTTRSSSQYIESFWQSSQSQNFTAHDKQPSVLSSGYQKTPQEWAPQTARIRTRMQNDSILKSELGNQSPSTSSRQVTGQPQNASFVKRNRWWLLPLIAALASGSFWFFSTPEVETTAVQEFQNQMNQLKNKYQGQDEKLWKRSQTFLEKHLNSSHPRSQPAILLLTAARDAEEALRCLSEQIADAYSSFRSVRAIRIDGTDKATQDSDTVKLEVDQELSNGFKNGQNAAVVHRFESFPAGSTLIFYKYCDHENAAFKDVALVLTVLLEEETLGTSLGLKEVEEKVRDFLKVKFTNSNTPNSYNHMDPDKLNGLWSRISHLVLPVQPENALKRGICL
Sequence of Concanavalin-A (Canavalia ensiformis) (P02866 whole entry, looked up): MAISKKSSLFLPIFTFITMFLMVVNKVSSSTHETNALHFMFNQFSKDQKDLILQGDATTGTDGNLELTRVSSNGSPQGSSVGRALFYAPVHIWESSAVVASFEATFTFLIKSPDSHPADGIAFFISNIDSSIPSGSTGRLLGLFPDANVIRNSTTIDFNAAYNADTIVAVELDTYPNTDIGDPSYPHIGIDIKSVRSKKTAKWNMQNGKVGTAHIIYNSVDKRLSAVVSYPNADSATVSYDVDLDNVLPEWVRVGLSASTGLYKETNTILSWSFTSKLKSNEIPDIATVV
Sequence of Albumin (Bos taurus) (P02769 whole entry, looked up): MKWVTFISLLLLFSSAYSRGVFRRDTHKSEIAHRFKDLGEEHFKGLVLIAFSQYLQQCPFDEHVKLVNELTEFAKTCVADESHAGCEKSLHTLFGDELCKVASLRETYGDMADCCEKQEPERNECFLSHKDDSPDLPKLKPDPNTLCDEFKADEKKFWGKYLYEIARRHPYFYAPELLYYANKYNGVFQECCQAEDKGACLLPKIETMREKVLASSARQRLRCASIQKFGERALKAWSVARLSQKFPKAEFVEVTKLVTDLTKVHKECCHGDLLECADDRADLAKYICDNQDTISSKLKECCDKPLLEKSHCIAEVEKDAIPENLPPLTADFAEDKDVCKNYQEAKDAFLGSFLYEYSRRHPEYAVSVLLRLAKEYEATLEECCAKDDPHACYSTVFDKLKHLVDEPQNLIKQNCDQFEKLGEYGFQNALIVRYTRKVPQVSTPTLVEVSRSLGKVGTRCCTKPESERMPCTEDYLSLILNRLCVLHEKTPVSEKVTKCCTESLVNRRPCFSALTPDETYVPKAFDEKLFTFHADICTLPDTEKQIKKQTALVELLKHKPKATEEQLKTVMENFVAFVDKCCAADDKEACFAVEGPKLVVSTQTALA
Sequence of Left-right determination factor 2 (Homo sapiens) (O00292 whole entry, looked up): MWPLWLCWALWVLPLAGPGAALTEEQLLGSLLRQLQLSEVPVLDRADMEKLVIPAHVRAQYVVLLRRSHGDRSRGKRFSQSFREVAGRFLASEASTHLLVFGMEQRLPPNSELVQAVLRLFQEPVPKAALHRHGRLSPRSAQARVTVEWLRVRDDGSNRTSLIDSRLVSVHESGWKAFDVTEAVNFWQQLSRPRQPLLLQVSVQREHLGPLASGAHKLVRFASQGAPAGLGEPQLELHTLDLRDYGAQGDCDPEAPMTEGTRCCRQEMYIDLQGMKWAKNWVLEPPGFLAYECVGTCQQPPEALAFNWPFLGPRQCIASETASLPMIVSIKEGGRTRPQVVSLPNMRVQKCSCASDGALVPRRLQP
Sequence of Alpha-bungarotoxin (Bungarus multicinctus) (P60615 whole entry, looked up): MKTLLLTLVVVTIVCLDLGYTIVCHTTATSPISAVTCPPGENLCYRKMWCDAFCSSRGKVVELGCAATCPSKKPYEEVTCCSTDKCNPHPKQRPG

`CC(C)N1CC=CC23O[C@@H]4/C=C\CCCOC(=O)C4[C@H]2C(=O)N(CCCCCCO)[C@@H]3C1=O` (stereo not given in full): the composite z-score was 0.509 in test [1]; -1.46 in [3]; -0.954 in test [4]; -0.488 in [5]; -0.0643 in test [6]; -0.346 in test [7]. Besides, the composite z-score in test [8] is 0.345; in test [9] it was 0.881; in test [10], -1.5; with Albumin (Bos taurus), -0.616; in test [12] it was -0.277; in test [13], -0.0895. Also, the composite z-score in test [14] was 0.938; in test [15], 1.28; in [16], 1.14; in the test on Sam68 (KHDRBS1) it was 0.223; in test [17], -1.26; in test [18], -1.02. Besides, the z-score in [2] is -0.276. Also, in test [11], the composite Z-score was 0.379 (inactive).

`COC(=O)[C@@]1(Cc2ccccc2CN=[N+]=[N-])N=C(c2ccc(OCCCO)cc2)O[C@H]1c1ccccc1CN=[N+]=[N-]`: the composite z-score in [1] was 0.445; in test [3], -2.01; in test [4] it was 0.0829; in test [5], 0.526; in [6] it was 0.0733; in test [7], -0.156. Further, the composite z-score in test [8] is 0.96; in [9], 1.1; in [10] it was 0.0937; with Albumin (Bos taurus), -0.747; in test [12], -0.15; in test [13], -0.101. The composite z-score in test [14] was 0.885; in test [15] it was 1.77; in test [16] it was 0.017; in the test on Sam68 (KHDRBS1) it was -0.63; in [17], -1.42; in test [18], 0.114. In addition, the z-score in test [2] is -2.92. Moreover, the composite Z-score in [11] is -0.221 (inactive).

For the compound `COCCCNC(=O)[C@@]1(c2ccc([N+](=O)[O-])cc2)CC(=O)N(C(C)C)[C@@H]1c1ccc(CO)cc1`, the composite z-score in test [1] is -1.48; in test [3], -0.195; in [4], -1.61; in test [5] it was -0.129; in test [6], 0.0559; in test [7], -0.211. The composite z-score in test [8] is -0.261; in test [9] it was 1.94; in test [10] it was 1.88; with Albumin (Bos taurus), 0.224; in test [12], -0.424; in test [13], -0.0282. Also, the composite z-score was 0.729 in test [14]; 0.198 in test [15]; 1.25 in [16]; 0.353 with Sam68 (KHDRBS1); 0.454 in [17]; -1.5 in test [18]. Besides, in [2], the z-score amounted to 0.198. Besides, the composite Z-score in [11] was -0.786 (inactive).

`COc1ccc(C#Cc2ccc3c(c2)[C@]2(C(=O)N3)[C@H](c3ccc(OCCO)cc3)N3[C@H](c4ccccc4)[C@H](c4ccccc4)OC(=O)[C@H]3[C@@H]2C(=O)N2CCc3cc(OC)c(OC)cc3C2)cc1`: the composite z-score is 1.33 in test [1]; 0.461 in test [3]; 1.08 in [4]; 0.684 in test [5]; -0.0215 in test [6]; 0.0589 in [7]. The composite z-score is -0.155 in [8]; 0.168 in [9]; 0.841 in [10]; 0.0867 with Albumin (Bos taurus); 0.233 in [12]; -0.23 in test [13]. Besides, the composite z-score in [14] worked out at 0.438; in [15] it was 2.04; in test [16], 0.216; with Sam68 (KHDRBS1) it was 1.12; in [17], 0.704; in test [18] it was 1.09. Further, the z-score in test [2] was -1.23. Moreover, the composite Z-score in test [11] was -0.487 (inactive).

For the compound `COc1cc(NN2C(C(O)c3cc(OC)c(OC)c(OC)c3)C=CC3C(=O)N(c4ccccc4)C(=O)C32)cc(OC)c1OC` (stereo not given), the composite z-score is 1.41 in test [1]; 0.307 in test [3]; 2.02 in [4]; 0.986 in test [5]; 0.145 in [6]; -0.0193 in test [7]. Moreover, the composite z-score came to 0.756 in [8]; 1.56 in test [9]; 2.35 in [10]; 1.06 with Albumin (Bos taurus); 0.612 in test [12]; 0.044 in test [13]. Besides, the composite z-score was found to be 0.722 in test [14]; 2.19 in [15]; 0.289 in [16]; 1.32 with Sam68 (KHDRBS1); 0.476 in [17]; 1.2 in test [18]. Also, in test [2], the z-score was -1.54. For the same compound, the composite Z-score in test [11] was 0.573 (inactive).

Regarding `CC1CC/C=C\[C@H]2OC34C=CCN(C(C)(C)C)C(=O)[C@H]3N(C(CO)C(C)C)C(=O)[C@@H]4C2C(=O)O1` (stereo not given in full), the composite z-score is -1.26 in test [1]; 0.272 in test [3]; -0.745 in test [4]; -0.554 in [5]; -0.0882 in [6]; 0.0469 in test [7]. The composite z-score in test [8] was -0.316; in test [9], 0.952; in [10], -0.62; in the test with Albumin (Bos taurus) it was -0.667; in test [12], -0.0647; in [13] it was -0.0974. Also, the composite z-score is 0.867 in test [14]; 1.37 in test [15]; 0.876 in [16]; 0.117 in the test with Sam68 (KHDRBS1); -0.165 in [17]; -0.268 in [18]. Besides, the z-score in test [2] worked out at 0.434. In addition, the composite Z-score in [11] is 0.148 (inactive).
